Results filed as inconclusive are left out. Unmarked numbers belong to inactive results. Calls come from the whole dose curve; as a rule, active = well fitted inhibition curve with a large enough effect; inconclusive = small, poorly fitted or top-dose-only effect; inactive = flat fitted curve, though single readings scatter. Positions of bridges follow the written chain, without caps; N, C: chain ends. Non-standard residues stand in square brackets, D forms with d. Residues, ends and D or L forms follow the SMILES beside them. ξ: configuration not given here. *: point of attachment. Octanoyl(6-Me) = CCC(C)CCCCC(=O)*; ξThr(3R) = C[C@@H](O)C(N)C(=O)O; dDab = NCC[C@@H](N)C(=O)O; Dab = NCC[C@H](N)C(=O)O

The assay concerns Zika virus NS2B-NS3 protease. Description: Primary screen GU AMC qHTS for Zika virus inhibitors (AID 1347154).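 Note: 0% = no-inhibitor control and -100% = no-enzyme control; nearly all actives have a fitted effect of over 70% in size.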 The settings on record: Zika NS2B-NS3 unlinked protease, AMC fluorogenic substrate; series mostly up to 54.1 µM; activity change, negative = inhibition: at the top concentration. Put shortly:
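Unlinked Zika NS2B hydrophilic domain/NS3 protease domain noncovalent complex (25 nM final) in 10 mM Tris-HCl pH 8.0, 0.01% Tween 20, with AMC peptide substrate. Fluorescence (ex 340, em 450 nm) change over 15 min, room temperature; percent inhibition fitted to 4-parameter Hill equation.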
(In qHTS, concentration-response curves come from the screen itself.)
Turning to `C[C@@]12C[C@@]3(O)O[C@@H](O1)[C@]1(COC(=O)c4ccccc4)[C@@H]3C[C@@]12O[C@@H]1O[C@H](CO)[C@@H](O)[C@H](O)[C@@H]1O`, the “activity change, negative = inhibition” value was 6.27%.

As for `Cn1cnc(=N)c2[nH]cnc21`, the “activity change, negative = inhibition” value is 16.9%.

With `Oc1ccc([C@@H]2Oc3ccc(O)cc3[C@@H]3CCC[C@@H]32)cc1`, the “activity change, negative = inhibition” value is -6.85%.

In the case of `NC(=O)N1CCC(CC(=O)N2CCC([C@H]3c4ncc(Br)cc4CCc4cc(Cl)cc(Br)c43)CC2)CC1`, the “activity change, negative = inhibition” value is -7.77%.

Regarding `C[C@@H]1[C@H](C)CC[C@]2(C(=O)O)CC[C@]3(C)C(=CC[C@@H]4[C@@]5(C)C[C@@H](O)[C@H](O)[C@@](C)(CO)[C@H]5CC[C@]43C)[C@@H]12`, the “activity change, negative = inhibition” value is 3.19%.

Turning to `Cc1[nH]c(C=C2C(=O)Nc3ccccc32)c(C)c1CCC(=O)O`, the “activity change, negative = inhibition” value is -23%.

As for `COc1cc(C(=O)NC2CCN(C)CC2)ccc1Nc1ncc2c(n1)N(C1CCCC1)CCC(=O)N2C(C)C`, the “activity change, negative = inhibition” value was -0.39%.

Take `Cn1cc(C[C@@H](N)C(=O)O)c2ccccc21`: the “activity change, negative = inhibition” value was 3.43% [at 25.8 µM].

As for `CC(C)(C)[N+]([O-])=Cc1ccc(S(=O)(=O)O)cc1S(=O)(=O)O`, the “activity change, negative = inhibition” value was 1.62%.

On to `COc1cccc2c1C(=O)c1c(O)c3c(c(O)c1C2=O)C[C@@](O)(C(=O)CO)C[C@H]3O[C@H]1C[C@H](N)[C@H](O)[C@H](C)O1`, for which the “activity change, negative = inhibition” value was -4.53%.

Take `CCCc1nc(C(C)(C)O)c(C(=O)O)n1Cc1ccc(-c2ccccc2-c2nn[nH]n2)cc1`: the “activity change, negative = inhibition” value was 8.01%.

As for `C[C@H]1C[C@H]2[C@@H]3CCC4=CC(=O)C=C[C@]4(C)[C@@H]3C(=O)C[C@]2(C)[C@@]1(O)C(=O)CO`, the “activity change, negative = inhibition” value was 2.9%.

As for `CCc1c(O)cc(O)c(C(=O)c2ccc(OCCN3CCOCC3)c(OC)c2)c1CC(=O)N(CCOC)CCOC`, the “activity change, negative = inhibition” value is -3.25%.

For the compound `CO[C@@H]1[C@@H](O)[C@H](O)[C@@H](n2c3c(Cl)cccc3c3c4c(c5c6cccc(Cl)c6[nH]c5c32)C(=O)NC4=O)O[C@@H]1CO`, the “activity change, negative = inhibition” value was -1.38%.

Consider `COc1cc(OC)c(C=CS(=O)(=O)Cc2ccc(OC)c(NCC(=O)O)c2)c(OC)c1`, for which the “activity change, negative = inhibition” value is -5.74%.

`COc1ccc(Nc2nccc(NCCO)n2)cc1`: the “activity change, negative = inhibition” value was -13.3%.

For the compound `COc1cc2c(cc1OC)[C@@H]1C(=O)c3ccc4c(c3O[C@@H]1CO2)C=CC(C)(C)O4`, the “activity change, negative = inhibition” value was 1.25%.

With `CCOC(=O)[C@H](CCc1ccccc1)N[C@@H](C)C(=O)N1[C@@H](C(=O)O)C[C@H]2CCC[C@@H]21`, the “activity change, negative = inhibition” value is -16.8%.

Take `CNC(=O)c1ccc(Nc2cc(Nc3ccccc3S(=O)(=O)C(C)C)c3cc[nH]c3n2)nc1`: the “activity change, negative = inhibition” value was -7.48%.

Regarding `C[C@@H]1CC[C@@]2(OC1)OC1CC3C4CC=C5CC(O)CCC5(C)C4CCC3(C)C1[C@@H]2C` (stereo not given in full), the “activity change, negative = inhibition” value is 9.39%.

As to `COc1cc([C@@H]2c3cc4c(cc3[C@@H](O[C@@H]3O[C@@H]5CO[C@@H](c6cccs6)O[C@@H]5[C@H](O)[C@@H]3O)[C@H]3COC(=O)[C@H]23)OCO4)cc(OC)c1O`, the “activity change, negative = inhibition” value was 12.1%.

`CC[C@H]1OC(=O)[C@H](C)[C@@H](O[C@H]2C[C@@](C)(OC)[C@@H](O)[C@H](C)O2)[C@H](C)[C@@H](O[C@@H]2O[C@@H](C)C[C@H](N(C)C)[C@@H]2O)[C@](C)(O)C[C@@H](C)C(=O)[C@H](C)[C@@H](O)[C@]1(C)O`: the “activity change, negative = inhibition” value was 6.83%.

For `C[C@H](NCc1ccc2c(c1)nc(NC(=O)c1ccc(-c3cn[nH]c3)s1)n2CCc1ccccc1)C(C)(C)C`, the “activity change, negative = inhibition” value was -3.86%.

Regarding `COc1cc([C@@H]2c3cc4c(cc3[C@H](O)[C@H]3COC(=O)[C@@H]23)OCO4)cc(OC)c1OC`, the “activity change, negative = inhibition” value was 9.52%.

With `CC[C@]12C=CCN3CC[C@@]4(c5cc([C@@]6(C(=O)OC)C[C@H]7C[C@@H](C(C)(F)F)CN(Cc8c6[nH]c6ccccc86)C7)c(OC)cc5N(C)[C@H]4[C@@](O)(C(=O)OC)[C@H]1OC(C)=O)[C@@H]32`, the “activity change, negative = inhibition” value was 0.27%.

In the case of `Nc1ccc(C(=O)Nc2cccc(-c3nc(N4CCOCC4)c4oc5ncccc5c4n3)c2)cn1`, the “activity change, negative = inhibition” value was -20.6%.

Take `NS(=O)(=O)OC[C@@H]1C[C@@H](n2ccc3c(N[C@H]4CCc5ccccc54)ncnc32)C[C@H]1O`: the “activity change, negative = inhibition” value was 10.7%.

For the compound `CCC(C)CCCCC(=O)N[C@@H](CCN)C(=O)NC(C(=O)N[C@H](CCN)C(=O)N[C@@H]1CCNC(=O)C([C@@H](C)O)NC(=O)[C@@H](CCN)NC(=O)[C@@H](CCN)NC(=O)[C@@H](CC(C)C)NC(=O)[C@H](Cc2ccccc2)NC(=O)[C@H](CCN)NC1=O)[C@@H](C)O` (stereo partly drawn) ({Octanoyl(6-Me)}-[Dab][ξThr(3R)][dDab][dDab][Dab]F[dL][dDab][dDab][ξThr(3R)]; lactam 4-C), the “activity change, negative = inhibition” value was 18.6%.

With `c1coc(CNc2ncnc3nc[nH]c23)c1`, the “activity change, negative = inhibition” value was 3.86%.

Regarding `C[C@H](NC(=O)C(C#N)=Cc1cccc(Br)n1)c1ccccc1`, the “activity change, negative = inhibition” value is 5.08%.

On to `C[C@H](NC(=O)[C@@H](O)c1cc(F)cc(F)c1)C(=O)N[C@@H]1C(=O)N(C)c2ccccc2-c2ccccc21`, for which the “activity change, negative = inhibition” value is 0.499%.

In the case of `CCCCC(=O)O[C@]1(C(=O)CO)[C@@H](C)C[C@H]2[C@@H]3CCC4=CC(=O)C=C[C@]4(C)[C@@]3(F)[C@@H](O)C[C@@]21C`, the “activity change, negative = inhibition” value was -8.31%.

For `Cn1cc(-c2cnn3c(N)c(Br)c([C@H]4CCCNC4)nc23)cn1`, the “activity change, negative = inhibition” value is 8.3%.

`CCCNC(=O)[C@H]1O[C@H]1C(=O)N[C@H](C(=O)N1CCC[C@@H]1C(=O)OC)C(C)CC` (stereo not given in full): the “activity change, negative = inhibition” value was 8.63%.

For `CCCCCCCCCCCCc1ccc(S(=O)(=O)Nc2nncs2)cc1`, the “activity change, negative = inhibition” value is 2.59%.

For the compound `CC(=O)SCC(Cc1ccccc1)C(=O)NCC(=O)OCc1ccccc1` (stereo not given), the “activity change, negative = inhibition” value is 10.7%.

As to `CCOC(=O)N1CCN([N+]([O-])=NOc2ccc([N+](=O)[O-])cc2C#N)CC1`, the “activity change, negative = inhibition” value was 2.48%.

Take `N#Cc1ccc(COC[C@H]2O[C@@H](n3c(NCc4ccc(Cl)c(Cl)c4)nc4c(N)ncnc43)[C@@H](O)[C@@H]2O)cc1`: the “activity change, negative = inhibition” value was 7.32%.

For `O=c1ccn([C@@H]2O[C@H](CO)[C@H](O)[C@@H]2F)c(=O)[nH]1`, the “activity change, negative = inhibition” value is 4.16%.

As to `CCCCCCCCCCCCCCCC(=O)OC[C@@H](NC(=O)C(Cl)Cl)[C@H](O)c1ccc([N+](=O)[O-])cc1`, the “activity change, negative = inhibition” value is -8.72%.

For the origin of these results see PubChem BioAssay (NCATS).
